Compound activity from PubChem.
This is a sample that favours compounds with a hit; in the whole collection about 12% have one here.
RORgamma inh = qHTS for inhibitors of ROR gamma transcriptional activity | Drosophila S2 Gal4-RORgamma UAS-luciferase reporter, 20 h | Potency, µM (series often up to 53.6 µM), most hits filed as inhibitors | hit rate 5.4% among 310,000; also: nearly all actives have a fitted effect of over 60% in size
Target sequence (P51450 whole entry, looked up, the tested form may be a part): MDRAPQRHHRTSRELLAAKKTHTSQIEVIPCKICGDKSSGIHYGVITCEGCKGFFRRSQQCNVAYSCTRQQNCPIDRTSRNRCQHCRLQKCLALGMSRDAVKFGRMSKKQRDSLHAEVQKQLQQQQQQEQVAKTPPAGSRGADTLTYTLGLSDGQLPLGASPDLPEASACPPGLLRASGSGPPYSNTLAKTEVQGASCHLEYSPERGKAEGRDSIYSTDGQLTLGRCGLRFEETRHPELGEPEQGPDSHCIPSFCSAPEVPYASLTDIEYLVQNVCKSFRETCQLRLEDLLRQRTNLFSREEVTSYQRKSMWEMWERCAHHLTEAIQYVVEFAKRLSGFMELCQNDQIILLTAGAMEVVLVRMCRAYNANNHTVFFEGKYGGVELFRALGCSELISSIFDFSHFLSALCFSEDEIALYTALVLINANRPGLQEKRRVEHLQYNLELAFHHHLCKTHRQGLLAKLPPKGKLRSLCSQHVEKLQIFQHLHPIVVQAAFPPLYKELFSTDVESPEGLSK
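ROR gamma transcriptional activity was tracked as Gal4-UAS luciferase output in stably transfected Drosophila Schneider cells, with compound added 1 hr before 700 uM copper sulfate induction and a 20 hr ambient-temperature incubation.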
PLK1 PBD block = qHTS for Inhibitors of PLK1-PDB (polo-like kinase 1 - polo-box domain): Primary Screen | Serine/threonine-protein kinase PLK1 (Homo sapiens), P53350 | Plk1 PBD binding of FITC phosphopeptide, fluorescence polarization | Potency, µM, actives largely listed as inhibitors | hit rate 2.8% among 360,000 | AID 720504, 2013; also: series mostly up to about 57 µM; nearly all actives have a fitted effect of over 65% in size
Gal4-VP16 FLuc = VP16 counterscreen qHTS for inhibitors of ROR gamma transcriptional activity; hit rate 3.5% among 310,000; Potency, µM (titrated, usually from 53.6 µM), hits mostly inhibitors; Drosophila S2 Gal4-VP16 UAS-luciferase, luminescence, 20 h; AID 2546, 2010;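 also: Gal4-VP16 expression switched on by copper sulfate through the metallothionein promoter; nearly all actives have a fitted effect of over 50% in size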
ALDH1A1 block = qHTS Assay for Inhibitors of Aldehyde Dehydrogenase 1 (ALDH1A1) | Aldehyde dehydrogenase 1A1 (Homo sapiens), P00352 | Purified ALDH1A1, NADH fluorescence, propionaldehyde substrate | Potency, µM (titrated, usually from 75.3 µM), most hits filed as inhibitors | hit rate 7.3% among 220,000 | AID 1030, 2008; active = well fitted inhibition curve with a large enough effect, not every such curve was filed as active; inconclusive = small, poorly fitted or top-dose-only effect, or another doubt; inactive = no such curve, though single readings can be large or run the other way
Sfp PPTase inh = qHTS Assay for Inhibitors of Bacillus subtilis Sfp phosphopantetheinyl transferase (PPTase); Potency, µM, hits mostly inhibitors; Biochemical Sfp PPTase activity, qHTS; 4'-phosphopantetheinyl transferase ffp (Bacillus subtilis), Q9F4F7; hit rate 3.5% among 310,000;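 also: the enzyme is Sfp with the accession as filed and its product quenches rhodamine fluorescence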
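Fluorescence-quenching assay: 15 nM Sfp-PPTase preincubated 15 min at room temperature with compound, then 5 uM rhodamine-CoA and 12.5 uM BHQ-2-labelled YbbR peptide added. Fluorescence (ex 525/em 598 nm) read at start and after 30 min; difference gives rate.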
A number is an active result; i = inactive; ? = inconclusive; nt = no result given; [ ] = dose if it differs, or a comment. Unless noted, calls follow the shape of the dose curve; as a rule, active = well fitted curve in the direction sought with a large enough effect; inconclusive = small, poorly fitted or top-dose-only effect, or another doubt; inactive = no such curve, though single readings can be large; an effect the other way counts as inactive or inconclusive.

SMILES	RORgamma inh	PLK1 PBD block	Gal4-VP16 FLuc	ALDH1A1 block	Sfp PPTase inh
O=C(c1cccc(F)c1)N1CCC2(CC1)CN(c1ccccc1)C2	i	nt	i	?	i
Cc1nc(NC(N)=S)sc1C(=O)Nc1ccccc1	11µM	?	i	?	i
C[C@@H](C(=O)N[C@@H](CO)Cc1ccccc1)[C@H]1C[C@]1(C)[C@H](NC(=O)OCc1ccccc1)c1ccccc1	i	nt	i	7.08µM	i
CCOC1=C2CN(S(=O)(=O)c3ccc(C)cc3)C(c3ccc(CC)cc3)CC2N(S(=O)(=O)c2ccc(C)cc2)C(c2ccc(CC)cc2)C1 (stereo not drawn)	nt	i	nt	nt	nt
COc1cc2[nH]c(=S)nc(NCc3ccc(Cl)cc3)c2cc1OC	5µM	i	7.1µM	nt	?
CCCc1ncc(C(O)(c2ccccc2)c2ccc(C)cc2)n1C (stereo not drawn)	?	i	i	?	i
CCn1c(CNC(C)=O)nnc1SCC(=O)c1ccc(Br)cc1	i	i	i	15µM	?
CC1CCC(C(C)C)C(=O)/C1=C/c1ccc(N)cc1 (stereo not drawn)	i	24µM	i	nt	i
COc1ccccc1-c1cc(C(F)(F)F)nc(S(=O)(=O)CCCC(=O)NCc2ccc(F)cc2)n1	8.9µM	i	?	?	i
Cc1[nH]c2ccccc2c1C(=O)CSc1nc2cc(S(=O)(=O)N3CCCCC3)ccc2o1	?	i	i	i	i
COc1ccc2c(c1)O/C(=C\c1ccco1)C2=O	i	i	i	nt	4.47µM
O=C(NCc1cccc(Cl)c1)C1Cc2c(-c3ccccc3)ccnc2O1 (stereo not drawn)	nt	i	nt	nt	nt
C[C@]12CCC(=O)C=C1CC[C@@H]1C2[C@@H](O)C[C@@]2(C)[C@H]1CC[C@]2(O)C(=O)CO (stereo partly drawn)	i	nt	i	i	i
C/C(=N/Nc1nc(-c2ccccc2F)nc2ccccc12)c1ccccc1O	3.2µM	i	7.9µM	nt	i
CCCC(C)NC(=O)CN(Cc1ccco1)S(=O)(=O)c1ccccc1 (stereo not drawn)	nt	i	nt	nt	nt
CC1(N)CCC(C(C)(C)N)CC1 (stereo not drawn)	i	nt	i	?	nt
O=[N+]([O-])c1ccc(Cl)c2c1C1C=CCC1C(c1ccccn1)N2 (stereo not drawn)	i	i	i	?	28.2µM
COc1cc([N+](=O)[O-])cc(/C=N/NC(=O)c2ccc(NC(=O)c3ccc(C)cc3)cc2)c1O	?	i	i[10 µM]	i	i
O=C(C(=O)N1CCC(Cc2ccccc2)CC1)c1cccs1	nt	i	nt	nt	nt
CC(Sc1ccccn1)C(=O)Nc1ccccc1 (stereo not drawn)	?	23.8µM	i	i	i
[O-][n+]1onc2c1CCc1c-2nn(-c2ccccc2Cl)[n+]1[O-]	6.3µM	i	3.2µM	?	i
Cc1ccc(S(=O)(=O)N2CCOCC2)cc1C(=O)NCCN1C(=O)S/C(=C\c2ccccc2Cl)C1=O	?	i	i	i	i
COC(=O)[C@H](C)NC(=O)C/C=C\[C@@H](C)[C@@H](CO)OC	i[10 µM]	nt	i[10 µM]	i[13.5 µM]	i
CCc1ccc(NC(=O)c2ccc3c(c2)C(=O)N(Cc2ccco2)C3=O)cc1	?	i	i	?	40µM
Cc1ccc(N2C(=N)/C(=C3/Nc4ccccc4S3)C(c3ccccc3)C2=O)cc1 (stereo not drawn)	i	?	i	9.5µM	i
SMILES	RORgamma inh	PLK1 PBD block	Gal4-VP16 FLuc	ALDH1A1 block	Sfp PPTase inh
Cc1ccc(Nc2nc(C)cc(C)c2C#N)c(C)c1	nt	i	nt	nt	nt
COc1ccc(CCN(Cc2nc3ccccc3c(=O)[nH]2)C(=O)c2ccco2)cc1	12.6µM	i	?	i	i
OCC1CCCN(C(=S)Nc2ccc(OC(F)F)cc2)C1 (stereo not drawn)	i	i	i	i	i
COc1ccccc1N1C(=O)S/C(=C\c2cc(C)n(C)c2C)C1=O	?	i	i	14.1µM	i
COc1cc(OC)cc(C(=O)Nc2ccc([N+](=O)[O-])cn2)c1	i	27µM	i	i	i
Cc1ccc2c(c1)c1c(n2CC(O)CN2CCOCC2)CCCC1 (stereo not drawn)	i[1.91 µM]	nt	i	nt	i
O=c1c2ccccc2nc2n1CCC2O (stereo not drawn)	i	i	i	i	i
CN(C)/C=N/C(=S)Nc1cc(Cl)cc(Cl)c1	i	i	i[10 µM]	i	i
CCc1ccc(CCC(=O)Nc2ccc(C)c(C)c2)o1	i	i	i	13µM	i
CC(C)(C)c1ccc(CC(=O)N2CCC2(C)C(=O)NS(=O)(=O)c2ccccc2Cl)cc1 (stereo not drawn)	nt	i	nt	nt	nt
Cc1ccc(CNC(=O)C2(CC(C)C)C=CCN2C(=O)c2ccccc2)o1 (stereo not drawn)	i	nt	i	i	39.8µM
Cn1c(=O)n(Cc2ccccc2F)c2ccccc21	i	i	i	i	i
Cc1ccc2nc(-c3ccccn3)cc(C(=O)Nc3ccc(S(=O)(=O)N4CCOCC4)cc3)c2c1	i	i	i	?	i
CC(C)c1ccc(-c2nnn(CCC(=O)O)n2)cc1	0.398µM	i	?	i	i
CCN(CC)CCNC(=S)Nc1ccc(F)cc1	i	i	i	i	28µM
Cc1ccc(C)c(-n2cc[nH]c2=S)c1	11µM	?	?	?	?
CCN(Cc1ccccc1)S(=O)(=O)c1ccc(C(=O)N(CCCN(C)C)c2nc3cc4c(cc3s2)OCO4)cc1	?	i	?	nt	56µM
COc1ccc(C(=O)Nc2nnc(SCC(=O)NC3CCCC3)s2)c(OC)c1	3.2µM	i	?	nt	i
O=C(Nc1ccccn1)c1ccc2ccccc2n1	10µM	i	?	?	?
COc1ccccc1C1=Nn2c(nnc2-c2cccc(OC)c2OC)SC1	i	nt	i	nt	i
CC[C@@H]1C=C(C)C[C@H](C)C[C@H](OC)[C@H]2O[C@@](O)(C(=O)C(=O)N3CCCC[C@H]3C(=O)O[C@H](/C(C)=C/[C@@H]3CC[C@@H](O)[C@H](OC)C3)[C@H](C)[C@@H](O)CC1=O)[C@H](C)C[C@@H]2OC	?	nt	i	i	i
CNc1nc(C)c([N+](=O)[O-])c(Nc2ccc(OC)cc2)n1	i	11.9µM	i	nt	i
O=C(COC(=O)c1ccccc1O)NC12CC3CC(CC(C3)C1)C2	nt	i	nt	nt	nt
COc1cccc(-c2oc3c(c2-c2ccc(OC)nc2)C(O)CCC3)c1 (stereo not drawn)	nt	i	nt	nt	nt
Cc1ccc(Cl)cc1NC(=O)c1cc2ccccc2cc1O	5µM	i	2.8µM	i	i
SMILES	RORgamma inh	PLK1 PBD block	Gal4-VP16 FLuc	ALDH1A1 block	Sfp PPTase inh
CC[C@H](C)/C=C(C)/C=C/C(=O)Cc1cc(O)c(C)c(O)c1C=O	i	i	i	nt	89µM
C/C(CC(=O)Nc1ccc(Cl)cc1Cl)=N\NC(=O)c1ccncc1	?	i	18µM	nt	i
Cc1ccc(/C=N/NC(=O)c2csc(C)c2)o1	i	i	i	?	i
CCOC1=C2CN(S(=O)(=O)c3ccc(C)cc3)[C@H](c3ccccc3)C[C@@H]2N(S(=O)(=O)c2ccc(C)cc2)[C@H](c2cccs2)C1	nt	i	nt	nt	nt
COCC(=O)N1CCC2(CCCN(C(c3ccccc3)c3ccccc3)C2)CC1	i	nt	?	i	i
CSc1ccc(OC2(C)CCN(Cc3ccc(OC(F)(F)F)cc3)C2)cc1 (stereo not drawn)	nt	i	nt	nt	nt
